Reference: PubChem BioAssay (Tox21)
Inconclusive results are not listed. Active and inactive are the calls of the source. Unless noted, calls come from the whole dose curve; as a rule, active = well fitted curve in the direction sought with a large enough effect in the repeat runs; inconclusive = weak or mixed curves; inactive = no such curve, though single readings can be large; an effect the other way counts as inactive or inconclusive.

Assays:
[1] = qHTS assay to identify aromatase inhibitors - cell viability counter screen (AID 743084);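 note: cells stimulated with testosterone during compound exposure; nearly all actives have a fitted effect of over 55% in size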
[2] = molecular target: Aryl hydrocarbon receptor (Homo sapiens) (UniProt P35869); assay: qHTS assay to identify small molecule that activate the aryl hydrocarbon receptor (AhR) signaling pathway (AID 743085);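 note: HG2L7.5c1 human HepG2 liver cells with stably integrated DRE-driven firefly reporter; series mostly up to about 70 µM; nearly all actives have a fitted effect of over 15% in size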
Sequence of Aryl hydrocarbon receptor (Homo sapiens) (P35869 whole entry, looked up): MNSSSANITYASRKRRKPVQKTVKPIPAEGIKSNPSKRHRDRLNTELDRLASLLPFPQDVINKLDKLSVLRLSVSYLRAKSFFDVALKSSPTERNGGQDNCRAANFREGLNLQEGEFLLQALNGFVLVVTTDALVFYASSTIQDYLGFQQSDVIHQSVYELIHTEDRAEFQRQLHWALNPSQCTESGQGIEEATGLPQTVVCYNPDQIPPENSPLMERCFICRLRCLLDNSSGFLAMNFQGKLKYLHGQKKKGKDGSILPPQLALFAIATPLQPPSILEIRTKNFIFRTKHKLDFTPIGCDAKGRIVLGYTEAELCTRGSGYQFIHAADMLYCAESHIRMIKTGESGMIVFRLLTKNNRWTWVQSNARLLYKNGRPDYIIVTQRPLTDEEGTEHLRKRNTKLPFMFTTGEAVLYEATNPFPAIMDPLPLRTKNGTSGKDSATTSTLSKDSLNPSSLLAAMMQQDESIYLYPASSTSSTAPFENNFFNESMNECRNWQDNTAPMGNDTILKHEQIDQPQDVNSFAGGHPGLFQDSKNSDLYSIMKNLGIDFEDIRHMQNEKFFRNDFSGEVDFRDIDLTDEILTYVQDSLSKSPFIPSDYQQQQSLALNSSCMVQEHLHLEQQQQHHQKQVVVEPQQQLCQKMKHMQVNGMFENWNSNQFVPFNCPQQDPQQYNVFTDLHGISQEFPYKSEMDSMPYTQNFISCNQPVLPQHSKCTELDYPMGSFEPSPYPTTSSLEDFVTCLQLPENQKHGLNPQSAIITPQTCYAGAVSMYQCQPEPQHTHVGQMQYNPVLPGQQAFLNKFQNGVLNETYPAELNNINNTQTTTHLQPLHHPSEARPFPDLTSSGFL
Summary of the method: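 A multiplexed format paired cell viability (CellTiter-Fluor fluorescence) with AhR-dependent luciferase output (ONE-Glo luminescence) in the same wells of HepG2 DRE-luc cells after 24 h compound exposure at 37C.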

[3] = qHTS assay to identify small molecule that activate the aryl hydrocarbon receptor (AhR) signaling pathway - cell viability counter screen (AID 743086);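 note: HepG2 liver cells carrying the AhR DRE luciferase reporter; series mostly up to about 70 µM; nearly all actives have a fitted effect of over 45% in size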
Summary of the method: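 Cytotoxicity counter screen: CellTiter-Fluor signal (30 min, 37 C) in 4000 HepG2 cells/well carrying the DRE-luciferase reporter, following 24 h compound exposure at 37 C.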

[4] = molecular target: Peroxisome proliferator-activated receptor gamma (Homo sapiens) (UniProt P37231); assay: qHTS assay to identify small molecule agonists of the peroxisome proliferator-activated receptor gamma (PPARg) signaling pathway (AID 743094; active = well fitted activation curve with a large enough effect in the signal ratio in the repeat runs, not every such curve was filed as active; the % refers to the signal ratio)
Sequence of Peroxisome proliferator-activated receptor gamma (Homo sapiens) (P37231 whole entry, looked up): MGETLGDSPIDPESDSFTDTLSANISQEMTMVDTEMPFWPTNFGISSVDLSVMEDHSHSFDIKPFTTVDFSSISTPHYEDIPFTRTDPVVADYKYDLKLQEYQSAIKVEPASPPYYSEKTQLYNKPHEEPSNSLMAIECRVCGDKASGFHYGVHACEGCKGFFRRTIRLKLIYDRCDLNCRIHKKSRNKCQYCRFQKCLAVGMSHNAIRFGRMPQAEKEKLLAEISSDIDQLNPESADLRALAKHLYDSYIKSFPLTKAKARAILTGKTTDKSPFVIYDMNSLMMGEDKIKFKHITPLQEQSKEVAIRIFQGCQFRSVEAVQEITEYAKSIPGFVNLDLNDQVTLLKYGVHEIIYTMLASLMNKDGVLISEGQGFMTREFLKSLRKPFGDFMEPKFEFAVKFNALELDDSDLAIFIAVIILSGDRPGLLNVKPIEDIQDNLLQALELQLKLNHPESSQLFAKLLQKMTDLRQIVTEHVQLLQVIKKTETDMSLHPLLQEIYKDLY
Summary of the method: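 Following 5 h plating at 37C, PPARg-bla HEK293H cells receive compound or DMSO for 17 h; fluorescence intensity is recorded after LiveBLAzer B/G loading for 1 h at room temperature.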

[5] = molecular target: Peroxisome proliferator-activated receptor gamma (Homo sapiens) (UniProt P37231); assay: qHTS assay to identify small molecule antagonists of the peroxisome proliferator-activated receptor gamma (PPARg) signaling pathway (AID 743191; calls by dose curve; note: series mostly up to about 63 µM; nearly all actives have a fitted effect of over 30% in size)
Summary of the method: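 Beta-lactamase reporter under UAS control in HEK293H PPARg-bla cells; compound treatment 17 h at 37C. Read-out: fluorescence intensity after 1 h room-temperature incubation with LiveBLAzer B/G FRET substrate.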

[6] = qHTS assay to identify small molecule antagonists of the peroxisome proliferator-activated receptor gamma (PPARg) signaling pathway - cell viability counter screen (AID 743194); note: nearly all actives have a fitted effect of over 55% in size
Summary of the method: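 Viability was measured as CellTiter-Glo luminescence in GeneBLAzer PPARg UAS-bla HEK293H cells. These cells had been exposed 17 h at 37 C to compounds together with rosiglitazone at 50 nM final, with the beta-lactamase readout taken in the same wells.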

[7] = qHTS assay for small molecule agonists of the antioxidant response element (ARE) signaling pathway (AID 743202; active = well fitted activation curve with a large enough effect in the signal ratio in the repeat runs, not every such curve was filed as active; the % refers to the signal ratio)
Summary of the method: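 Quantitative high-throughput format in HepG2 cells bearing an integrated ARE-beta-lactamase reporter. Compound exposure lasted 16 h at 37 C, and fluorescence was read 2 h after adding LiveBLAzer B/G substrate at room temperature.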

[8] = qHTS assay for small molecule agonists of the antioxidant response element (ARE) signaling pathway - cell viability counter screen (AID 743203; calls by dose curve; note: nearly all actives have a fitted effect of over 55% in size)
Summary of the method: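 Compounds in DMSO were pinned onto ARE-bla HepG2 cells plated 5 hrs earlier at 2,000 cells/well. Sixteen hours later at 37C/5% CO2, CellTiter-Glo was added and luminescence measured after 30 min at room temperature.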

[9] = qHTS assay for small molecule activators of the heat shock response signaling pathway - cell viability counter screen (AID 743209); note: nearly all actives have a fitted effect of over 50% in size
Summary of the method: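 Counter screen for cytotoxicity in HeLa HSE-bla reporter cells. Treatment was 5 h at 37 C; viability was detected by luminescent ATP assay (CellTiter-Glo) in the same wells as the beta-lactamase read.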

[10] = qHTS assay to identify small molecule agonists of the peroxisome proliferator-activated receptor delta (PPARd) signaling pathway - cell viability counter screen (AID 743211); note: nearly all actives have a fitted effect of over 55% in size
Summary of the method: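 Tox21 library compounds, delivered in DMSO, were incubated 17 h with PPARd-bla HEK293H cells; cytotoxicity was taken from CellTiter-Glo luminescence read 30 min after reagent addition.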

[11] = qHTS assay to identify small molecule antagonists of the peroxisome proliferator-activated receptor delta (PPARd) signaling pathway - cell viability counter screen (AID 743213); note: nearly all actives have a fitted effect of over 50% in size
Summary of the method: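 Viability counter-screen, qHTS format: PPARd-bla HEK293H, L165041 300 nM final, 17 h compound exposure at 37 C, CellTiter-Glo luminescence after 30 min RT.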

[12] = qHTS assay to identify small molecule agonists of the farnesoid-X-receptor (FXR) signaling pathway - cell viability counter screen (AID 743218); note: nearly all actives have a fitted effect of over 45% in size
Summary of the method: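 After 16 h at 37 C with test compounds, FXR-bla HEK 293T cells were given LiveBLAzer B/G substrate for 2 h at RT and then CellTiter-Glo; luminescence was taken after 30 min.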

[13] = qHTS assay to identify small molecule antagonists of the farnesoid-X-receptor (FXR) signaling pathway - cell viability counter screen (AID 743221; active = well fitted cell-killing curve with a large enough effect in the repeat runs, not every such curve was filed as active; note: nearly all actives have a fitted effect of over 50% in size)
Summary of the method: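 Cytotoxicity is taken from ATP luminescence (CellTiter-Glo, 30 min, room temperature) in FXR-bla HEK 293T cells previously incubated 16 h at 37 C with compound and chenodeoxycholic acid at 50 uM final.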

[14] = molecular target: Vitamin D3 receptor (Homo sapiens) (UniProt P11473); assay: qHTS assay to identify small molecule agonists of the vitamin D receptor (VDR) signaling pathway (AID 743222; calls by dose curve)
Sequence of Vitamin D3 receptor (Homo sapiens) (P11473 whole entry, looked up): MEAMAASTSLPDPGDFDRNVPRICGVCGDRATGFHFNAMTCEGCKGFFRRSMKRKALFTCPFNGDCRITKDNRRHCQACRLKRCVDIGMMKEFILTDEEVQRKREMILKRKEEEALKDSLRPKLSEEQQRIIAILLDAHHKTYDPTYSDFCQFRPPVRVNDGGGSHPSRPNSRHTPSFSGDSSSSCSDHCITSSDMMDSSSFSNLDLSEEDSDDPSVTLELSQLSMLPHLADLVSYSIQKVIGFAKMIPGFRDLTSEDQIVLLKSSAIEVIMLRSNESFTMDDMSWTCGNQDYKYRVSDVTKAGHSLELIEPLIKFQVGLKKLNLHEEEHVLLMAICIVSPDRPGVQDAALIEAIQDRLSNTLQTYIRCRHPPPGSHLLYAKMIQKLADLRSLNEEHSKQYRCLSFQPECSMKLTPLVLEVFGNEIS
Summary of the method: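 VDR-bla cells were seeded, left 4 h, treated with compounds in DMSO for 16 h, incubated 2 h at RT with B/G FRET substrate, and read for fluorescence.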

[15] = molecular target: Vitamin D3 receptor (Homo sapiens) (UniProt P11473); assay: qHTS assay to identify small molecule antagonists of the vitamin D receptor (VDR) signaling pathway (AID 743223; active = well fitted inhibition curve with a large enough effect in the signal ratio in the repeat runs, not every such curve was filed as active; the % refers to the signal ratio)
Summary of the method: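 Quantitative HTS in VDR-bla reporter cells stimulated with 1alpha,25-dihydroxyvitamin D3, 3 nM final. Compound exposure 16 h, 37C, 5% CO2. Read-out: beta-lactamase FRET substrate fluorescence, 2 h RT.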

[16] = qHTS assay for small molecule activators of the heat shock response signaling pathway (AID 743210; active = well fitted activation curve with a large enough effect in the signal ratio in the repeat runs, with a control signal flat, not every such curve was filed as active; the % refers to the signal ratio;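 note: HeLa cells with beta-lactamase reporter driven by heat shock elements; series mostly up to about 63 µM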)
Summary of the method: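 HeLa HSE-bla cells, overnight plating; cpd in DMSO 5 h, 37 C; LiveBLAzer B/G FRET substrate 2.5 h RT; fluorescence intensity read.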

[17] = molecular target: Bile acid receptor (Homo sapiens) (UniProt Q96RI1); assay: qHTS assay to identify small molecule antagonists of the farnesoid-X-receptor (FXR) signaling pathway (AID 743217; active = well fitted inhibition curve with a large enough effect in the signal ratio in the repeat runs, not every such curve was filed as active; the % refers to the signal ratio)
Sequence of Bile acid receptor (Homo sapiens) (Q96RI1 whole entry, looked up): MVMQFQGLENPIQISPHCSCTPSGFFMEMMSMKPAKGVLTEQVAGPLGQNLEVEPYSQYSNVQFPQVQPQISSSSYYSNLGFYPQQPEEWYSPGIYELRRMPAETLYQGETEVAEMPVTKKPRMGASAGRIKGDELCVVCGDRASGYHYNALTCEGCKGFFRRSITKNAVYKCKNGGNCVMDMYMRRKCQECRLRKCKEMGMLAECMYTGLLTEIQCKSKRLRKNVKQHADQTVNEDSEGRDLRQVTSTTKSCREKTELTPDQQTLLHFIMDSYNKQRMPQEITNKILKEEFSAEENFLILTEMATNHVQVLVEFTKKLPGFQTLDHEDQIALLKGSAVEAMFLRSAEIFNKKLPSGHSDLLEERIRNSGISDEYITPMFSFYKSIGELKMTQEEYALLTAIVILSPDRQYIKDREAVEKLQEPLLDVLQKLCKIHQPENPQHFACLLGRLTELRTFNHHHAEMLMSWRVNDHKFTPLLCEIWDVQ
Summary of the method: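 In this cell-based antagonist screen, inhibition of CDCA-driven (50 uM final) UAS-beta-lactamase expression in HEK 293T cells was measured by FRET fluorescence following 16 h compound exposure at 37 °C.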

[18] = molecular target: Bile acid receptor (Homo sapiens) (UniProt Q96RI1); assay: qHTS assay to identify small molecule agonists of the farnesoid-X-receptor (FXR) signaling pathway (AID 743220; active = well fitted activation curve with a large enough effect in the signal ratio in the repeat runs, not every such curve was filed as active; the % refers to the signal ratio)
Summary of the method: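 Beta-lactamase reporter under UAS control in GeneBLAzer FXR HEK 293T cells (5000/well) measured with LiveBLAzer FRET substrate after 2 h at room temperature. Compound exposure lasted 16 h at 37C.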

[19] = molecular target: Peroxisome proliferator-activated receptor delta (Homo sapiens) (UniProt Q03181); assay: qHTS assay to identify small molecule agonists of the peroxisome proliferator-activated receptor delta (PPARd) signaling pathway (AID 743212; calls by dose curve)
Sequence of Peroxisome proliferator-activated receptor delta (Homo sapiens) (Q03181 whole entry, looked up): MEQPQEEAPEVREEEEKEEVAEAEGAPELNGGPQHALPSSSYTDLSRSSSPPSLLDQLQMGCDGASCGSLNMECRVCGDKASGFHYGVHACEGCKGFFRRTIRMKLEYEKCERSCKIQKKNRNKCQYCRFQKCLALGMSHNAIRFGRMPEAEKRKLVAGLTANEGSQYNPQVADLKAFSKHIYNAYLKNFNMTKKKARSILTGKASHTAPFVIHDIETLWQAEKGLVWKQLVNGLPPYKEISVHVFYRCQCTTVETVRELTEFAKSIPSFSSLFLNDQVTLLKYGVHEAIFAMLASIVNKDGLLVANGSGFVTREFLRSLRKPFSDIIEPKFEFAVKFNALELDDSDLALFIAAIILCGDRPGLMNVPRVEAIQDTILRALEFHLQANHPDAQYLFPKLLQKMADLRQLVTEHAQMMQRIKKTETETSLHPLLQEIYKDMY
Summary of the method: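 HEK293H PPARd-bla cells; 5 h preincubation 37 C/5% CO2; compound (DMSO) 37 C; LiveBLAzer B/G FRET substrate 2 h RT; fluorescence intensity.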

[20] = molecular target: Peroxisome proliferator-activated receptor delta (Homo sapiens) (UniProt Q03181); assay: qHTS assay to identify small molecule antagonists of the peroxisome proliferator-activated receptor delta (PPARd) signaling pathway (AID 743215; active = well fitted inhibition curve with a large enough effect in the signal ratio in the repeat runs, not every such curve was filed as active; the % refers to the signal ratio;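 note: cells stimulated with agonist L165041 at 300 nM final during compound exposure; series mostly up to about 62 µM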)
Summary of the method: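 With L165041 present at 300 nM final, compounds were incubated 17 h at 37 C on PPARd UAS-bla HEK293H cells. A FRET-based beta-lactamase substrate was then applied for 2 h at room temperature and fluorescence intensity recorded.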

Measured: Potency

CC(=O)Oc1ccccc1C(=O)O
not listed: [16] | [17] | [18] | [19] | [20]
inactive: all other assays above

OC[C@@H](O)[C@@H](O)[C@H](O)[C@H](O)CO
not listed: [17] | [18] | [19] | [20]
inactive: all other assays above

CN(C)C=O
not listed: [14] | [15] | [19] | [20]
inactive: all other assays above

CCCCCCCC(=O)OCC(O)CO (stereo not drawn)
not listed: [14] | [15] | [17] | [18] | [20]
inactive: all other assays above

COC(=O)C1CCC(C(=O)OC)CC1 (stereo not drawn)
not listed: [7]
inactive: all other assays above

COc1cc2c(c(OC)c1OC)-c1ccc(OC)c(=O)cc1[C@@H](NC(C)=O)CC2
not listed: [7] | [15] | [17] | [19] | [20]
inactive: all other assays above

CN/C(=C\[N+](=O)[O-])NCCSCc1ccc(CN(C)C)o1
not listed: [16] | [17] | [18] | [20]
inactive: all other assays above

O=C(O)CCCCC1CCSS1 (stereo not drawn)
not listed: [7] | [17] | [18] | [20]
inactive: all other assays above
